In PMC4336329 (PLoS ONE, 2015):
The whole screen tested about 310,000 compounds, of which about 14,000 (4.5%) showed an effect of 50% or more. The effect is printed as a negative number. Only a selection was taken, and strong results are over-represented in it overall.

Target: human ether-à-go-go-related gene (hERG) potassium channel (human, UniProt Q12809)
Test: primary screen, population patch clamp on CHO cells stably expressing hERG; higher = less effect of the substance
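Further: peak tail current of the secondary pulse compared with the same well before compound.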

human ether-à-go-go-related gene (hERG) potassium channel, sequence (Q12809 whole entry, looked up): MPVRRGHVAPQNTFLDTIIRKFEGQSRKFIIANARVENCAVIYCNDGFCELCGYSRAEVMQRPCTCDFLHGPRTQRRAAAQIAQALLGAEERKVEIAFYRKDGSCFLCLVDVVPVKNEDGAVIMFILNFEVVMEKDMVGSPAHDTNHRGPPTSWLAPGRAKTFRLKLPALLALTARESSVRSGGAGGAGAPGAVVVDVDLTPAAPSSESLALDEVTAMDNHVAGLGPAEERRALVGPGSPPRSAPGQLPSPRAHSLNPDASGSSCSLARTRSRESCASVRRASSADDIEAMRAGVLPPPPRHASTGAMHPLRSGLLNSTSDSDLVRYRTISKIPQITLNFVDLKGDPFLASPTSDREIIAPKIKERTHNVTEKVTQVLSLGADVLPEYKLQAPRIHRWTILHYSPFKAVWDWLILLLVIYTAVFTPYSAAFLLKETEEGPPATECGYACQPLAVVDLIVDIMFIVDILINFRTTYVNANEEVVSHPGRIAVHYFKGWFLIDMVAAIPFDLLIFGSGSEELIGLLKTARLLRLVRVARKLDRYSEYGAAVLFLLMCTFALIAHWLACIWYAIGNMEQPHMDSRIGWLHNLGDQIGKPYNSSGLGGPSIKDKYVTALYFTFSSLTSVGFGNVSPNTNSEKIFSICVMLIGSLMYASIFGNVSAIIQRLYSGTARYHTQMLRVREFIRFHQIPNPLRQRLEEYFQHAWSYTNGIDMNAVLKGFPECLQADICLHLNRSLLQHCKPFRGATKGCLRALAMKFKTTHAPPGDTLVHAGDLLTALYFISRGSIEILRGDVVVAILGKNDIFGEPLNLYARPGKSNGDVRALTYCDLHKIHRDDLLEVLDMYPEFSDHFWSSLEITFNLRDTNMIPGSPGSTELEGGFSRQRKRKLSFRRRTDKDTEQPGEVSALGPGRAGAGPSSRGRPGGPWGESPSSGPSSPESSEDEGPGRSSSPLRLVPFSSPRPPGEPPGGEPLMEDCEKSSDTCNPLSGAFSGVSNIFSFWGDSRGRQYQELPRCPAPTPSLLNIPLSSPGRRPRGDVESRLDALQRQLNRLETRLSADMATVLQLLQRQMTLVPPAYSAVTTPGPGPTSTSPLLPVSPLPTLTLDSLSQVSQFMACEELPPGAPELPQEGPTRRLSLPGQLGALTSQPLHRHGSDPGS

Row | SMILES | hERG current change (%, negative = inhibition) at 10uM
1 | CCOC(=O)C1(CCOC)CCN(Cc2ccc(COC)o2)CC1 | 32.9%
2 | N#CC1(NC(=O)COC(=O)c2cc(=O)[nH]c3ccccc23)CCCCC1 | 14%
3 | Cc1cc(Nc2ccc(Cl)cc2)n2nnnc2n1 | 7.83%
4 | CCN(CC(=O)NCc1ccc(Cl)cc1)C(=O)CCc1ccccc1O | -54.1%
5 | COCCn1c(SCC(=O)N2CCOCC2)nnc1-c1ccncc1 | -7.01%
6 | CCOC(=O)c1c(CN2CCCCC2)n(C)c2cc(Br)c(OC)cc12 | -31.7%
7 | CCn1c(=O)c(C(=O)CN2CCN(S(=O)(=O)c3ccccc3)CC2)c(N)n(Cc2ccccc2)c1=O | -14.6%
8 | COc1cccc(CN2CCN(Cc3[nH]c4ccccc4c3C)CC2CCO)c1 (centres unmarked) | -60.5%
9 | CCn1nc(C(=O)OCC(=O)c2cc(C)n(Cc3cccs3)c2C)c2ccccc2c1=O | 7.14%
10 | CCOc1cc(S(=O)(=O)NCc2ccccc2)c(OCC)cc1-n1cnnn1 | -14.3%
11 | CN(C)S(=O)(=O)c1ccc(Cl)c(NC(=O)CSc2nc3ccccc3c(=O)n2CCCN2CCOCC2)c1 | -73.9%
12 | Cc1cc(C)n(-c2nc3ccccc3c(=O)n2OCCOc2ccccc2)n1 | -1.88%
13 | Cc1cc2[nH]c(=O)c(=O)[nH]c2cc1S(=O)(=O)Nc1cccc(Cl)c1C | -0.165%
14 | Cc1ccc(-c2nc(C#N)c(NCc3ccco3)o2)cc1 | -0.709%
15 | Cc1ccc(C(=O)Oc2ccc(C(=S)N3CCOCC3)cc2)cc1 | -7.84%
16 | O=C(O)c1cc2ccc3ccccc3c2[nH]1 | 1.56%
17 | CCn1c(NN=O)nc2ccccc21 | 15.6%
18 | CCCN1CCN(C(=O)c2oc3ccccc3c2NC(=O)COc2ccc(OC)cc2)CC1 | -79.5%
19 | COc1ccccc1N1C(=O)c2cccc3c(N(C)CCO)ccc(c23)C1=O | 5.75%
20 | Cc1ccc(C)c(Cn2nnc3c(=O)[nH]c(C4CCCN(C(=O)C5CCC5)C4)nc32)c1 (centres unmarked) | -32.4%
21 | Cc1ccc(C)c(NC(=O)Cc2nc(CCl)cs2)c1 | -14.1%

Row | SMILES | hERG current change (%, negative = inhibition) at 10uM
22 | CN1CCc2c(C#N)c(N3CCCCC3)nc(N3CCOCC3)c2C1 | -24.8%
23 | CC1CCCN(CC(=O)N2c3ccccc3Sc3ccccc32)C1 (centres unmarked) | 1.98%
24 | Cc1ccccc1C(=O)c1cccn1CC(=O)N1CCCCC1 | 10.6%
25 | Cc1ccc(-c2csnn2)cc1 | 6.13%
26 | COc1ccc(CCC(=O)NC2CCCN(Cc3ccc(Cl)cc3)C2)cc1OC (centres unmarked) | -48.2%
27 | O=C(c1nn(Cc2ccccc2)c(=O)c2ccccc12)N1CCN(C/C=C/c2ccccc2)CC1 | -57.7%
28 | CCOC(=O)c1c(NC(C)=O)sc2c1CCN(Cc1ccccc1)C2.Cl | -20.5%
29 | CCS(=O)(=O)c1nc(S(=O)(=O)c2ccc(C)cc2)c(N2CCC3(CC2)OCCO3)s1 | -35.4%
30 | COc1ccc(-c2sc(Nc3ccccc3)n[n+]2-c2ccc(F)cc2)cc1Br.[Cl-] | 4.03%
31 | CC1=CC(C)(C)N(C(=O)CCl)c2ccccc21 | -39.7%
32 | COc1cccc(N2CCN(C(=O)CC(NC(=O)c3ccccc3)c3ccccc3)CC2)c1 (centres unmarked) | -65%
33 | CN1CCN(c2nc(Nc3ccccc3)nc(N)c2[N+](=O)[O-])CC1 | -40.6%
34 | CN1CCN(C(CNS(=O)(=O)c2ccc([N+](=O)[O-])cc2)c2ccc(F)cc2)CC1 (centres unmarked) | -67.6%
35 | CCn1c(SCC(=O)Nc2ccc(OC)cc2OC)nc2nc3c(cc2c1=O)COC(C)(C)C3 | -2.49%
36 | CO[C@@]1(NC(=O)CSCC#N)C(=O)N2C(C(=O)[O-])=C(CSc3nnnn3C)CS[C@@H]21.[Na+] | 4.09%
37 | O=C(CN1CCC(c2nc3ccccc3[nH]2)CC1)NCc1ccc2c(c1)OCO2 | -84.3%
38 | Cc1cc(C(=O)CN2CCCC2)c(C)n1-c1ccc(Cl)cc1 | 7.43%
39 | CCCCn1nc(C(=O)NCC(=O)Nc2c(C)cccc2C)c2ccccc2c1=O | -68.9%
40 | O=C(CSc1ccccc1C(=O)O)NC1CCCCCCC1 | 17.6%
41 | CC1CCC/C=C/C2CC(O)CC2C(O)/C=C/C(=O)O1 (centres unmarked) | -2.12%
42 | CC1(C)CC(=O)C2=C(C1)NC(=O)CC2c1cc(F)ccc1F (centres unmarked) | -21.6%

Row | SMILES | hERG current change (%, negative = inhibition) at 10uM
43 | O=C(Nc1cc(Sc2ccccn2)cc([N+](=O)[O-])c1)c1ccc(Cl)cc1 | 11.6%
44 | CCOC(=O)c1cc(-c2ccc(OC)cc2)n(CCC(=O)NCCN2CCC(C)CC2)c1C | -52.4%
45 | CN(C)CC1CCCCC1OC(=O)c1ccc(Cl)cc1 (centres unmarked) | -28.5%
46 | COCCN(CC1CCCN(C2Cc3ccccc3C2)C1)C(=O)CCC(C)=O (centres unmarked) | -6.4%
47 | CCN(CC)S(=O)(=O)c1ccc(O)c(NC(=O)c2cc(-c3cc(OC)c(OC)c(OC)c3)nc3ccccc23)c1 | -59.2%
48 | COc1ccc(N2CCN(C(=O)C3CCN(S(=O)(=O)c4ccc(C)cc4)CC3)CC2)cc1 | -10.2%
49 | COc1ccc(C(=O)Nc2ccc(S(=O)(=O)N3CCCCC3)cc2)cc1OC | -9.83%
50 | CC(=O)N1N=C(C)CC1c1ccc(OCc2ccccc2)cc1 (centres unmarked) | -15.5%
51 | Cc1cc(NC(=O)c2ccc(N(C)S(=O)(=O)c3ccccc3)cc2)no1 | -11.5%
52 | O=C(c1ccco1)N1CCN(S(=O)(=O)c2ccc(Br)s2)CC1 | -16%
53 | Cc1cc(C)c(NC(=O)C2CCCN2CCO)c(C)c1 (centres unmarked) | -14.5%
54 | COc1ccccc1CNC(=O)[C@H](Cc1c[nH]c2ccccc12)NC(=O)[C@@H]1Cc2ccccc2CN1 | -16.5%
55 | CCOc1cc(CNC(C)(C)CO)cc(Br)c1OCc1ccc(Cl)cc1Cl | -12.1%
56 | Cc1ccc(NC(=O)CSc2nc3ccccc3c(=O)n2CCCC(=O)NCCCN2CCOCC2)cc1C | -69.1%
57 | CSc1cccc(CN2CCN(Cc3ccccc3)C(CCO)C2)c1 (centres unmarked) | -57.7%
58 | O=C(CN(Cc1ccccc1Cl)C(=O)c1csnn1)NCc1ccc2c(c1)OCO2 | -51.4%
59 | CCn1cc(CN2CCCC(CO)(Cc3cccc(Cl)c3)C2)cn1 (centres unmarked) | -10.8%
60 | CO/N=C/c1ccc(N2CCCC2)c([N+](=O)[O-])c1 | -1.34%
61 | NC(=O)C1CCN(C(=O)Cc2ccsc2)CC1 | -1.15%
62 | Cc1ccc(N(CC(=O)NC2CCCCC2)S(=O)(=O)c2cccs2)cc1 | 5.9%
63 | Cc1noc(C)c1CSCC(=O)N1CCN(c2ccc(F)cc2)CC1 | -38.1%

Row | SMILES | hERG current change (%, negative = inhibition) at 10uM
64 | CC(=O)Nc1nnc(CCS(=O)(=O)c2ccc(C)c(C)c2)s1 | 8.73%
65 | Cc1ccc(Nc2cc(C)nc3c(C)cccc23)cc1 | -53.3%
66 | COc1cc(C(=O)Nc2ccc(-c3nnc(-c4ccco4)o3)cc2)cc(OC)c1OC | -3.23%
67 | COc1cccc(N2CCN(C(=O)c3ccc(CS(=O)c4ccccc4Cl)o3)CC2)c1 (centres unmarked) | -30.8%
68 | CCN(CC)CCCNC(=O)C1c2ccccc2C(=O)N(C)C1c1ccc(OC)cc1 (centres unmarked) | 6.8%
69 | O=C(c1cccc(S(=O)(=O)N2CCOCC2)c1)N(CCc1ccccc1)Cc1ccccc1 | -55.4%
70 | CCOc1cc(C#N)ccc1OCC(=O)N1CCc2ccccc2C1 | -40.7%
71 | Cc1nc2nc(C)c(CCC(=O)Nc3ccc4c(c3)OCO4)c(C)n2n1 | -18%
72 | COC(=O)CCC(=O)OC1(C)C(=O)C=C2C=C(C3CC3)N(CCCCO)C=C2C1=O (centres unmarked) | 4.26%
73 | CCN(C(=O)c1ccco1)c1nc(-c2ccc(OC)cc2)cs1 | 8.13%
74 | S=C1NC2(CCCCC2)Cc2ccccc21 | 12.4%
75 | CCc1ccc(CN2CCC(Oc3ccc(C(=O)N4CCCCC4)cc3)CC2)cc1 | -78.4%
76 | Cn1c(=O)c2c(nc(N3CCc4ccccc4C3)n2C)n(C)c1=O | 7.62%
77 | CC(=O)c1ccc(NC(=O)C(=O)c2cn(CC(=O)N3CCCCC3)c3ccccc23)cc1 | 6.65%
78 | CN(C)CCN(C(=O)c1ccc2ccccc2c1)c1nc2cc3c(cc2s1)OCCO3.Cl | 7.59%
79 | COCCCn1c(=O)c2sccc2n2c(CCCC(=O)NCc3ccccc3OC)nnc12 | -19.9%
80 | CCCCCC1CC(CC(=O)NC(=S)Nc2ccc([N+](=O)[O-])cc2)C(=O)O1 (centres unmarked) | -0.0907%
81 | COC(=O)c1ccc2c(c1)C(C)(C)C(/C=C/c1ccc(O)cc1)=[N+]2C.[I-] | -70.9%
82 | CCN(CC)c1ccc(/C=N/OCC(=O)Nc2cccc(C)c2)cc1 | -2.16%
83 | O=C(Nc1cccc(F)c1)c1cccnc1 | 3.96%
